High-throughput results (PubChem BioAssay)
Hits are enriched below; roughly 6.8% of the tested compounds scored in any of these assays.
MK inhibit: blocks S. pneumoniae mevalonate kinase; purified MK, PK/LDH-coupled NADH absorbance 340 nm; inhibition, % at 10 µM; 65,000 tested, 0.48% active; AID 555;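 active means ranked among the strongest by inhibition in the single 10 µM screen, a fixed top-ranked set picked for dose follow-up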
Spn PMK inh: blocks S. pneumoniae phosphomevalonate kinase; purified PMK, PK/LDH-coupled NADH absorbance 340 nm; inhibition, % at 10 µM; 65,000 tested, 0.49% active;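 active means top-ranked compounds by inhibition in the single 10 µM screen, taking a fixed number of the strongest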;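 further: 0% = full reaction with DMSO carrier and 100% = background rate without enzyme reaction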
Autofluor 339: intrinsic fluorescence of library compounds, ex339/em460 – biochemical, MLSMR library, data from DPM-DC assay, artefact control, profiling panel; 65,000 tested, 5.5% active; fluorescence fold increase at 10 µM; compound autofluorescence, ex339/em460 nm, NADH buffer; active compounds read high; 1 = no-compound wells, NADH background; AID 709;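 active means at 10 µM, mean starting fluorescence two-fold or more over control wells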;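 further: signal is the first read of a kinetic run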
DPM-DC inhibit: inhibitors of Streptococcus pneumoniae diphosphomevalonate decarboxylase | 65,000 tested, 0.49% active | purified DPM-DC, PK/LDH coupled NADH fluorescence | calls only at 10 µM;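 active means the 320 compounds with the highest percent inhibition in the single-dose primary screen, excluding strongly autofluorescent ones, cut at about 32% in these data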;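 further: kinetic rate of NADH fluorescence loss reporting ADP formed by the decarboxylase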
A340 absorber: compound absorbs light at 340 nm | compound absorbance at 340 nm, fold over control | 65,000 tested, under 10 active | fold change at 10 µM | AID 708;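 active means at 10 µM dose, initial 340 nm absorbance at least 2 fold that of control wells; inactive means change under 2 fold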;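 further: initial absorbance extrapolated from kinetic A340 decline of NADH oxidation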
NADH coupling: inhibition of NAD/NADH coupling enzymes, library profiling | coupled PK/LDH NADH assays, four targets | IC50, µM (highest dose often 10 µM), without a hit: at the highest dose inhibition | 65,000 tested, 0.02% active;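 active means single-dose screening hits from any of four coupled enzyme assays that gave an IC50 when retested across doses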;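 further: the DPM-DC format reads NADH fluorescence rather than 340 nm absorbance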
An asterisk follows results filed as active; i = inactive; . = no result given; + = active, no number.

SMILES	MK inhibit	Spn PMK inh	Autofluor 339	DPM-DC inhibit	A340 absorber	NADH coupling
CCCOC(=O)C1=C(C)NC2=C(C(=O)CCC2)C1c1cccs1 (configuration not stated)	9	13	1.7	i	1.1	8%
Cc1cc(C(F)(F)F)nc(NCc2cccnc2)n1	12	0	1.1	i	0.97	3%
NC(=O)c1nsc(C(=O)N(CC(=O)NCc2ccc3c(c2)OCO3)C2CCCCC2)c1N	6	7	2.9*	i	1.1	6%
COc1cccc(-c2cn3nc(C)c(C)nc3n2)c1	10	13	3.1*	i	1.1	12%
COc1ccc2c(c1)c(=O)oc1cc(OCC(=O)NC3CC3)ccc12	7	4	3.7*	.	1.1	6%
O=C(O)C1CSC2(CCN(Cc3ccccc3)CC2)N1 (configuration not stated)	0	7	1.1	i	1	2%
CCc1ccc(CCC(=O)Nc2ccc(C)c(C)c2)o1	10	10	1.1	+	0.98	5%
CSCCC(NS(=O)(=O)c1ccc2c(c1)oc(=O)n2C)C(=O)NC1CCCCC1 (configuration not stated)	13	7	1	i	0.98	6%
CN(CCc1ccccn1)Cc1ccc(Cl)cc1	59*	0	1.1	i	1	20%
CCOC(=O)C1CCCN(C(=O)c2cc3c(=O)n4cccc(C)c4nc3n2C)C1 (configuration not stated)	3	12	3.4*	.	1	2%
CCOC(=O)c1c(C)n(C)c2ccc(OC)c(NS(=O)(=O)c3ccc(Cl)s3)c12	3	78*	1.1	i	1.1	27%
COC(=O)c1[nH]c2cc(OC)ccc2c1N	1	14	3.8*	.	1.1	8%
Cc1ccc(-c2cc(-c3ccc(F)cc3)nc(N)c2C#N)o1	5	12	3.7*	.	1.1	9%
CCCn1nc(C(=O)NCCc2ccc(S(N)(=O)=O)cc2)c2ccccc2c1=O	4	16	1	i	0.99	7%
O=C(CCCn1c(=O)[nH]c2ccsc2c1=O)NCc1cccs1	10	0	1.1	i	1	4%
Cc1cc(C)cc(Nc2ccc(C(=O)O)cc2N)c1	6	17	2.9*	i	1	13%
COc1ccc(N2CCN(c3nc(NC(C)(C)C)nc(N4CCCCC4)n3)CC2)cc1	4	5	1.1	i	1.1	3%
COc1cccc2cc(C(=O)NCC3CCCO3)c(=O)oc12 (configuration not stated)	9	6	1.4	i	1.1	12%
CC(C)Cc1nc(NCCN2CCOCC2)c(C#N)c2c1COC(C)(C)C2	0	10	1.2	i	1.1	5%
C=CCc1cccc2cc(C(=O)NCc3cccnc3)c(=O)oc12	9	9	1.6	i	1	5%
O=C(O)c1ccc(CNc2ccccc2C(=O)O)cc1	1	4	2.6*	i	1.1	9%
N#Cc1cc2c(=O)n3ccccc3nc2n(CCCN2CCOCC2)c1=O	10	14	3.9*	.	1	12%
Cc1ccc(-c2cc(-c3ccccc3)c(C#N)c(N)n2)o1	18	17	5.1*	.	0.99	18%
Cc1cc(-c2ccccc2)c(C#N)c(N)n1	10	8	2.4*	.	1	4%
CC(=O)Nn1cc2c(c1-c1ccccc1)c(=O)n(C)c(=O)n2C	1	7	1.7	i	1	7%
SMILES	MK inhibit	Spn PMK inh	Autofluor 339	DPM-DC inhibit	A340 absorber	NADH coupling
Cc1cc(=O)oc2cc(OCc3nnc(-c4ccccc4Br)o3)ccc12	5	12	4.5*	.	1	9%
Cc1cc(C)n(-c2nc3sc4c(c3c3nnc(SCC(N)=O)n23)CC(C)(C)OC4)n1	3	0	2.7*	i	1.1	0%
CCOC(=O)c1c(NC(=O)Cc2cccs2)sc2c1CCCC2	0	16	1.1	i	1	5%
COc1ccc(S(=O)(=O)N(C)CC(=O)NC2CCCCC2)cc1OC	14	5	1.1	i	1.1	6%
C=CCn1cnc2c(c1=O)c1nc3ccccc3nc1n2/N=C/c1cc(OC)c(OC)c(OC)c1	11	17	1	i	1.2	9%
O=C1CC(C(=O)Nc2ccc(O)c(C(=O)O)c2)C(c2ccccc2)O1 (configuration not stated)	5	8	3.1*	.	1	7%
Cc1cc(C)nc(N2CCCC(C(=O)Nc3ccc4nc(C)c(C)nc4c3)C2)n1 (configuration not stated)	7	13	1.1	i	1	7%
Cc1csc2nc(=O)c3ccccc3n12	10	11	3.7*	.	1	11%
COc1cccc(N2CCN(c3ncnc4c3[nH]c3ccccc34)CC2C)c1 (configuration not stated)	3	0	1.4	i	1.1	7%
COc1ccccc1N1CCN(C(=O)CSc2nnc(NC(=O)c3ccco3)s2)CC1	0	12	0.73	+	1	15%
Cc1cccc(N2CCN(c3nnnn3-c3ccccc3)CC2C)c1 (configuration not stated)	2	3	1.1	i	1	2%
CC(C)CCn1cnc2c(c1=O)c1nc3ccccc3nc1n2Cc1ccc2c(c1)OCO2	2	2	3.6*	.	1.1	2%
CN(C1CCS(=O)(=O)C1)S(=O)C12CC3CC(CC(C3)C1)C2 (configuration not stated)	0	15	1	i	1	2%
Cc1occc1C(=O)Nc1sc2c(c1C(N)=O)CCCCC2	1	2	1.2	i	1.1	2%
O=C(CN(C(=O)CNS(=O)(=O)c1ccccc1)C1CCCC1)NCc1ccco1	0	25*	1	i	0.99	8%
O=C(c1ccco1)N1CCN(c2ncnc3c2[nH]c2ccccc23)CC1	0	7	1.8	i	1.1	7%
CCOCCCn1c(=N)c(C(N)=S)cc2c(=O)n3cccc(C)c3nc21	4	1	1.9	i	1.2	9%
O=S(=O)(c1ccc2c(c1)OCCO2)N(Cc1ccc(F)cc1)Cc1nnc(-c2cccs2)o1	3	10	1	i	0.99	2%
COCCCn1cnc2c(c1=O)c1nc3ccccc3nc1n2CCc1ccccc1	3	0	2.4*	.	1.1	2%
Cc1ccc2c(c1)C(c1ccccc1)N(C(=O)c1ccc(Br)o1)CC(=O)N2 (configuration not stated)	0	7	1.1	i	1.1	2%
CCn1c(-c2ccc(N(C)C)cc2)nc2ccccc21	4	7	3.9*	.	1.1	6%
CCOC(=O)c1cnc2c(C)cccc2c1NCc1ccco1	12	0	1.4	i	1.1	8%
CN(c1cc(=O)n2ccccc2n1)C1CCCCC1	0	17	1.2	i	1	7%
Cn1c2ccc(F)cc2c2ncn(CCN3CCOCC3)c(=O)c21	9	12	1.7	i	1	6%
Cc1ccc(C2C(C#N)=C(N)Oc3c2sc2ccccc32)o1 (configuration not stated)	18	5	1.6	i	1	12%
